From PubChem BioAssay (Tox21)
Results filed as inconclusive are left out. Unmarked numbers belong to inactive results. Active and inactive are the calls of the source. The call rests on the fitted dose curve; in most records, active means well fitted cell-killing curve with a large enough effect in the repeat runs; inconclusive means weak or mixed curves, or effect the other way; inactive means flat fitted curve, though single readings scatter.

assay: cAMP Responsive Elements (CRE) small molecule antagonists, cell-based qHTS assay: qHTS cell viability counter screen (AID 2060913); conditions: CRE-bla HEK293T viability, CellTiter-Glo luminescence, 5 h; series mostly up to 92.4 µM; viability change, negative = cytotoxic: at the top concentration; further: nearly all actives have a fitted effect of over 40% in size
In short: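 HEK293T CRE-bla, 2,000 cells/well, 18 h preincubation; cpd in DMSO + NKH477 0.25 uM final, 3 h 37 C/5% CO2; LiveBLAzer 2 h RT, then CellTiter-Glo 30 min RT, luminescence.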
On the % scale 0 is the no-effect control and ±100 the full control effect.

| SMILES | Potency | viability change, negative = cytotoxic |
| --- | --- | --- |
| CN(C)[C@@H]1C(=O)C(C(N)=O)=C(O)[C@@]2(O)C(=O)C3=C(O)c4c(O)cccc4[C@@](C)(O)[C@H]3C[C@@H]12 | inactive |  |
| CN(C)c1ccc(N)cc1 |  | -16.2% |
| CC(C)N(C(=O)SC/C(Cl)=C/Cl)C(C)C |  | 2.27% |
| CN(C)N |  | -2.16% |
| CCCCNP(N)(N)=S |  | -1.35% |
| Cc1ccc(OP(=O)(Oc2ccc(C)cc2)Oc2ccc(C)cc2)cc1 | inactive |  |
| CC(C)CC(C)N (stereo not given) |  | -1.38% |
| CC(Cc1ccccc1)NCCCCl (stereo not given) |  | 2.08% [at 42.5 µM] |
| O=[N+]([O-])c1cc(Cl)ccc1Cl |  | 7.65% |
| C#CC(C)(C)O |  | -8.3% |
| O=C(O)CBr |  | 1.96% |
| CCCCCC[N+](=O)[O-] |  | -9.41% |
| COC(=O)Nc1cccc(OC(=O)Nc2cccc(C)c2)c1 |  | 3.15% |
| CN1CCc2cc3c(cc2C1O)OCO3 (stereo not given) |  | -0.59% |
| O=C(O)C(Br)(Br)Br |  | 8.75% |
| CCOc1nc(C(Cl)(Cl)Cl)ns1 |  | -8.61% |
| CN(N=O)c1ccccc1 | inactive |  |
| CCc1cccc(C)c1N(C(=O)CCl)[C@@H](C)COC |  | -16.4% |
| c1ccc(C2CO2)cc1 (stereo not given) | inactive |  |
| Cc1nnc2n1-c1sc(CCc3ccc(CC(C)C)cc3)cc1C(c1ccccc1Cl)=NC2C (stereo not given) |  | -21% [at 42.5 µM] |

| SMILES | Potency | viability change, negative = cytotoxic |
| --- | --- | --- |
| C[C@@H]1C[C@@H]([C@H](O)CC2CC(=O)NC(=O)C2)C(=O)[C@@H](C)C1 | inactive |  |
| Oc1cc(Cl)cc(Cl)c1 |  | -17% |
| CC(C)c1ccc(O)cc1 |  | 7.09% |
| Clc1cc2c(cc1Cl)Oc1cc(Cl)c(Cl)cc1O2 |  | 7.14% [at 0.349 µM] |
| C[C@]12CC[C@H](O)CC1=CC[C@@H]1[C@@H]2CC[C@]2(C)C(=O)CC[C@@H]12 | inactive |  |
| CCCCCCCCCCCC(=O)O | inactive |  |
| CC(CC(C(N)=O)(c1ccccc1)c1ccccc1)N(C)C (stereo not given) |  | -1.24% [at 42.5 µM] |
| O=C(O)c1ccccn1 | inactive |  |
| N#CC(Cl)Cl |  | -7.91% |
| C#CC(O)(C=CCl)CC (stereo not given) |  | 0.224% [at 42.5 µM] |
| COP(=S)(OC)Oc1ccc([N+](=O)[O-])cc1 | inactive |  |
| COc1ccc2c3c1O[C@H]1[C@@H](O)C=C[C@H]4[C@@H](C2)N(C)CC[C@@]341 | inactive |  |
| CCCCCCCCOC(=O)c1ccc(C(=O)OCCCCCCCC)c(C(=O)OCCCCCCCC)c1 |  | 1.61% |
| CC(C)(C)c1ccc(CSc2cnn(C(C)(C)C)c(=O)c2Cl)cc1 |  | -17.6% |
| Cc1cccc(C)c1N | inactive |  |
| Oc1ccc(Cc2ccc(O)cc2)cc1 |  | -1.07% |
| CC[C@H](N)c1ccccc1 |  | 9.32% |
| CC1(C)CN=C(NN=C(/C=C/c2ccc(C(F)(F)F)cc2)/C=C/c2ccc(C(F)(F)F)cc2)NC1 |  | -19.9% |
| Oc1ccc(I)cc1 |  | -6.9% |
| O=C=Nc1ccc(Cl)cc1 |  | 0.207% |

assay: cAMP Responsive Elements (CRE) small molecule agonists, cell-based qHTS assay: qHTS cell viability counter screen (AID 2060914); conditions: CRE-bla HEK293T viability, CellTiter-Glo luminescence, 5 h; series mostly up to 92.4 µM; activity change, negative = cytotoxicity: at the top concentration;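 further: viability read after 3 h of compound exposure; nearly all actives have a fitted effect of over 50% in size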
In short: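 CRE-bla HEK293T cells in 10% dialyzed FBS medium were exposed to compounds for 3 h at 37C after 18 h plating. CellTiter-Glo was then added in the same wells, and luminescence was read after 30 min at room temperature.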

| SMILES | Potency | activity change, negative = cytotoxicity |
| --- | --- | --- |
| CN(C)[C@@H]1C(=O)C(C(N)=O)=C(O)[C@@]2(O)C(=O)C3=C(O)c4c(O)cccc4[C@@](C)(O)[C@H]3C[C@@H]12 | inactive |  |
| CN(C)c1ccc(N)cc1 |  | 4.99% |
| CC(C)N(C(=O)SC/C(Cl)=C/Cl)C(C)C |  | -6% |
| CN(C)N |  | 1.07% |
| CCCCNP(N)(N)=S |  | -6.6% |
| Cc1ccc(OP(=O)(Oc2ccc(C)cc2)Oc2ccc(C)cc2)cc1 |  | -11.1% |
| CC(C)CC(C)N (stereo not given) |  | -1.98% |
| CC(Cc1ccccc1)NCCCCl (stereo not given) |  | 4.97% [at 42.5 µM] |
| O=[N+]([O-])c1cc(Cl)ccc1Cl |  | 5.43% |
| C#CC(C)(C)O |  | -10.3% |
| O=C(O)CBr |  | -0.721% |
| CCCCCC[N+](=O)[O-] |  | 5.66% |
| COC(=O)Nc1cccc(OC(=O)Nc2cccc(C)c2)c1 | inactive |  |
| CN1CCc2cc3c(cc2C1O)OCO3 (stereo not given) |  | -9.41% |
| O=C(O)C(Br)(Br)Br |  | 9.37% |
| CCOc1nc(C(Cl)(Cl)Cl)ns1 |  | 22% |
| CN(N=O)c1ccccc1 | inactive |  |
| CCc1cccc(C)c1N(C(=O)CCl)[C@@H](C)COC |  | -14.6% |
| c1ccc(C2CO2)cc1 (stereo not given) | inactive |  |
| Cc1nnc2n1-c1sc(CCc3ccc(CC(C)C)cc3)cc1C(c1ccccc1Cl)=NC2C (stereo not given) |  | -15.2% [at 42.5 µM] |

| SMILES | Potency | activity change, negative = cytotoxicity |
| --- | --- | --- |
| C[C@@H]1C[C@@H]([C@H](O)CC2CC(=O)NC(=O)C2)C(=O)[C@@H](C)C1 |  | 26.4% [at 42.5 µM] |
| Oc1cc(Cl)cc(Cl)c1 |  | -16.8% |
| CC(C)c1ccc(O)cc1 |  | 10.3% |
| Clc1cc2c(cc1Cl)Oc1cc(Cl)c(Cl)cc1O2 |  | 1.6% [at 0.349 µM] |
| C[C@]12CC[C@H](O)CC1=CC[C@@H]1[C@@H]2CC[C@]2(C)C(=O)CC[C@@H]12 | inactive |  |
| CCCCCCCCCCCC(=O)O | inactive |  |
| CC(CC(C(N)=O)(c1ccccc1)c1ccccc1)N(C)C (stereo not given) |  | 8.12% [at 42.5 µM] |
| O=C(O)c1ccccn1 | inactive |  |
| N#CC(Cl)Cl |  | 1.87% |
| C#CC(O)(C=CCl)CC (stereo not given) |  | -13.1% [at 42.5 µM] |
| COP(=S)(OC)Oc1ccc([N+](=O)[O-])cc1 | inactive |  |
| COc1ccc2c3c1O[C@H]1[C@@H](O)C=C[C@H]4[C@@H](C2)N(C)CC[C@@]341 | inactive |  |
| CCCCCCCCOC(=O)c1ccc(C(=O)OCCCCCCCC)c(C(=O)OCCCCCCCC)c1 |  | 6.75% |
| CC(C)(C)c1ccc(CSc2cnn(C(C)(C)C)c(=O)c2Cl)cc1 |  | -17.9% |
| Cc1cccc(C)c1N | inactive |  |
| Oc1ccc(Cc2ccc(O)cc2)cc1 |  | 0.223% |
| CC[C@H](N)c1ccccc1 |  | -0.64% |
| CC1(C)CN=C(NN=C(/C=C/c2ccc(C(F)(F)F)cc2)/C=C/c2ccc(C(F)(F)F)cc2)NC1 |  | -7.68% |
| Oc1ccc(I)cc1 |  | 4.23% |
| O=C=Nc1ccc(Cl)cc1 |  | 1.34% |
